These results are taken from PMC5540273 (PLoS ONE, 2017).

One assay concerns T1, VEGFR2.
T1 construct: gene KDR

A further assay deals with T2, YANK1.
T2 construct: gene STK32A

In the next assay the test system is T3, YSK1.
T3 construct: gene STK25

Each structure is given as a SMILES string.
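Also: kd values determined as follow-up on hits from a single-replicate KINOMEscan panel screen.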

By Kd is commonly meant the free concentration of one partner at which half of the binding sites on the other are occupied at equilibrium, for simple one-to-one binding. Read a high Kd as a looser complex. `Cn1ccc2ncnc(Oc3ccc(NC(=O)Nc4ccccc4)cc3)c21`: in the assay on VEGFR2, the Kd was determined as 45 nM.

In turn, `CCn1c(-c2cccnc2O)nc2cnccc21` [SB-736715] registered a Kd in the assay on WEE2 of over 10 µM.

`Cn1cncc1-c1ccc2ncnc(Nc3ccc(OCc4ccccc4)cc3)c2c1` [GW320571] came in with a Kd in the assay with YANK1 of over 10 µM.

On to `Nc1ncnc2[nH]c(-c3ccccc3)nc12` [AH5015], for which the Kd with YANK1 was over 10 µM.

In the assay with YSK1, `CCn1c(-c2ccccn2)nc2cnccc21` [SB-736398] had a Kd of over 10 µM.
